# Shown are actives, neighbours in structure and some others; about 1.4% of the full set was active somewhere.
# HUVEC tox IL1B = HUVEC cytotoxicity counter-screen, IL-1B stimulated; HUVEC cell count loss, Hoechst imaging; cell count reduction, % at 2 µM; 94,000 tested, 0.41% active; AID 845;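 active = cell count reduction more than 3 SD above the screen-wide mean, cut at about 70% in these data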
# NFkB transloc pot = enhances IL-1B driven NFkB nuclear translocation; HUVEC IL-1B NFkB p65 nuclear translocation imaging; activation, % at 2 µM; 94,000 tested, 0.3% active; AID 819;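 active = activation above 40%, about the mean plus 3 SD, also judged a hit on visual image review; inconclusive = activation above 40% but not a hit on visual review; inactive = activation not above 40% and no visual hit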;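 also: percent activation is computed from the nuclear over cytoplasmic p65 intensity ratio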
# Insulin prom inh = TRM-6 insulin promoter activity inhibition; TRM-6 cells (human fetal islet line), insulin promoter-eGFP reporter, imaging; reporter expression induced with tamoxifen; inhibition, % at 2 µM; 130,000 tested, 0.9% active;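 active = inhibition above the mean plus 3 SD, with well images judged a real hit on visual review, cut at about 60% in these data, passing the limit was not always enough; inconclusive = inhibition over the cutoff but images rejected on review; inactive = inhibition not above the cutoff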
# NFkB transloc inh = blocks IL-1B driven NFkB nuclear translocation in HUVEC cells; HUVEC IL-1B NFkB p65 nuclear translocation imaging; inhibition, % at 2 µM; 94,000 tested, 0.43% active; AID 796;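 active = inhibition above about 30% together with a positive call from visual inspection of the well image, limit read from the data; inconclusive = inhibition above a set limit but visual check negative; inactive = inhibition not above a set limit, visual check negative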;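 also: nuclear over cytoplasmic p65 intensity ratio measured by imaging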
# Hits are given with their value; . = inactive; ? = inconclusive; / = no result given.
SMILES,HUVEC tox IL1B,NFkB transloc pot,Insulin prom inh,NFkB transloc inh
Cc1ccc(-c2cc3cccc[n+]3cc2-c2ccc(C)cc2)cc1,/,/,.,/
c1ccc(CNc2ncnc3nc[nH]c23)cc1,.,.,.,.
O=C(CSc1nnc(CNc2ccc(F)cc2)n1Cc1ccco1)N1CCCC1,/,/,.,/
O=C(c1ccc(Cl)cc1)[C@@H]1[C@@H]2C(=O)N(c3cccc4ccccc34)C(=O)[C@@H]2C2c3ccccc3C=NN21 (stereo not given in full),/,/,.,/
O=c1c2[nH]c3ccccc3c2ncn1Cc1cccnc1,.,50.1,.,.
Cn1cc([N+](=O)[O-])c(C(=O)Nc2nc(-c3ccc(Cl)cc3)cs2)n1,.,.,.,77
CSc1ccc(/C=C(/Sc2nnc(-c3ccccc3)o2)C(=O)O)cc1,/,/,80.0,/
COc1ccccc1Nc1nnc(Cc2ccccc2)c(=O)[nH]1,/,/,.,/
CCc1ccc(C(=O)Nc2cc3c(cc2Cl)OCCCO3)cc1,.,.,.,.
Cc1n[nH]c(C)c1CCc1nc2c3ccccc3nc(SCC(=O)Nc3ccccc3F)n2n1,86,.,/,.
COc1cccc(C(=O)Nc2nc3c(s2)CN(C)CC3)c1,.,.,.,.
CN(CC(=O)N1CCCCC1)S(=O)(=O)c1cccc2cccnc12,/,/,86,/
Cc1ccc(-c2nc3cccnc3s2)cc1NC(=O)C1c2ccccc2Oc2ccccc21,/,/,.,/
Cn1nc(C(=O)NC(C)(C)C)c2ccccc21,/,/,.,/
CC(C)c1ccc(NC(=O)COc2ccc(F)cc2C(=O)c2cnn(-c3ccccc3)c2)cc1,/,/,.,/
NC(=O)C1(N2CCCCC2)CCN(C2CC(=O)N(CCc3ccccc3)C2=O)CC1 (stereo not given),.,.,.,.
O=C(CCC(=O)c1cccs1)NC(c1ccccc1)c1ccccc1,.,.,.,.
CC(NC(=O)NC(N)=O)(C(F)(F)F)C(F)(F)F,.,40.9,.,.
O=C(COc1ccccc1)N/N=C/c1ccc(O[C@@H]2O[C@H](CO)[C@@H](O)[C@H](O)[C@H]2O)cc1,/,/,.,/
CCCN1Cc2cccc(C(=O)NC3CCCC3)c2C1=O,.,.,94,.
CCCCC[n+]1ccn(-c2nc3ccccc3nc2[N-]S(=O)(=O)c2ccc(C)cc2)c1,82.3,.,.,98.5
O=C(O)CCC(=O)Nc1ccccc1C(=O)NCc1ccccc1,/,/,.,/
N#Cc1c(-c2ccc(F)cc2)ccnc1N1CCOCC1,/,/,.,/
C1=Nc2c(NCc3ccccc3)ncnc2Oc2ccccc21,91,.,.,98
COc1ccc(CCNC(=O)C2CCN(S(=O)(=O)c3c(C)noc3C)CC2)cc1OC,.,.,65.5,.
SMILES,HUVEC tox IL1B,NFkB transloc pot,Insulin prom inh,NFkB transloc inh
CCCC[n+]1ccn(-c2nc3ccccc3nc2[N-]S(=O)(=O)c2ccc(C)cc2)c1,.,.,.,.
Cc1cccc(NC(=O)CSc2nc3ccccc3c3nc(CCc4c(C)n[nH]c4C)nn23)c1,.,.,.,.
COc1ccc(C2C(C(C)=O)=C(C)N=c3s/c(=C\c4ccc5c(c4)OCO5)c(=O)n32)c(OC)c1 (stereo not given),94.4,.,.,.
CCCCCc1c(C)nc(N2CCOCC2)[nH]c1=O,.,.,/,.
CC(=O)c1sc(NC(=O)c2ccc(F)c(F)c2)nc1C,.,.,.,32
C=CCc1cc(Cl)ccc1OCCN(C)C,85,.,.,.
O=C(CN1CCOc2ccccc21)NCc1ccc(Cl)cc1,/,/,.,/
CC(=O)c1sc(NC(=O)c2cccc(C)c2)nc1C,/,/,.,/
NC(=O)C1(N2CCCCC2)CCN(C(=O)c2cccs2)CC1,.,40,/,.
COc1ccc(CCNC(=O)CCc2ccc(S(=O)(=O)NC(C)C)cc2)cc1,/,/,71,/
O=C(Oc1ccc(N2C(=O)CCC2=O)cc1)c1ccco1,/,/,.,/
CCCCCCOc1ccc(N2C(=O)CC(SC(=NCC)NCC)C2=O)cc1 (stereo not given),/,/,.,/
Cc1cccc(NC(=S)N=Nc2c(O)n(CN3CCOCC3)c3ccccc23)c1C,/,/,78,/
OCC(O)/C=N/Nc1nc(N2CCCCC2)nc(N2CCCCC2)n1 (stereo not given),/,/,.,/
CCOC(=O)COc1ccc2ccccc2c1/C=C/[N+](=O)[O-],/,/,.,/
O=C(c1cn(-c2ccccc2)nc1-c1ccncc1)N1CCCCC1,92.2,.,.,.
CN(C)CCC(=O)c1ccc2c(c1)OCO2,.,.,82,.
COc1cc([N+](=O)[O-])c(C(=O)N2CCOCC2)c([N+](=O)[O-])c1,/,/,.,/
CCOC(=O)c1cnc2c(C)cccc2c1NCc1ccco1,.,.,68,.
CCc1ccc(Nc2ncccc2C#N)cc1,.,85,/,.
Fc1ccc2nc3[nH]c4ccccc4c3nc2c1,.,.,91,.
CNC(=O)c1ccsc1NC(=O)c1ccc2c(c1)CCCC2,/,/,76,/
C=CCNc1nc(S(=O)Cc2ccc(C)cc2)nc2c1CCCC2 (stereo not given),/,/,73.3,/
Cc1c(Nc2cc(Cl)c3nonc3c2[N+](=O)[O-])c(=O)n(-c2ccccc2)n1C,/,/,100.0,/
O=c1c2ccccc2sc2ccc(Cl)cc12,/,/,.,/
SMILES,HUVEC tox IL1B,NFkB transloc pot,Insulin prom inh,NFkB transloc inh
NC(=O)CCCc1nc(-c2ccccc2Cl)no1,.,.,.,.
COc1ccc(OCCSc2ncccn2)cc1,.,.,/,.
COC(=O)/C(C#N)=C1/C=Cc2ccccc2N1,/,/,.,/
Cc1ccc(CN2CCNC(=O)C2CC(=O)O)o1 (stereo not given),.,.,/,.
COc1ccc(OC)c(NC(=O)C(CC(=O)O)NCc2ccco2)c1 (stereo not given),.,.,.,.
COc1cccc(C2=NO[C@@H]3C(=O)N(Cc4ccccc4)C(=O)[C@H]23)c1OC,.,.,.,.
COc1ccc(C2C3=C(N=C4SCC(=O)N42)c2ccccc2CC3)cc1 (stereo not given),.,.,71.0,.
C=CCSc1nnc2c(n1)OC=Nc1ccccc1-2,91,.,.,30
CN(C(=O)CSC1=Nc2ccccc2C2=NC(c3ccccc3)C(=O)N12)C1CCCCC1 (stereo not given),.,.,.,.
CCOc1ccccc1OCCCC(=O)Nc1sccc1C(N)=O,/,/,.,/
COCCn1c(SCC(=O)Nc2sccc2C(N)=O)nc2cc(Cl)ccc2c1=O,.,.,.,.
CC(=O)c1c(C(C)=O)c(C)n(NC(=O)c2ccncc2)c1C,.,.,/,.
Cn1cc(CN2CCc3ccccc3C2)c2ccccc21,.,.,80.7,.
CCN(CC)S(=O)(=O)c1ccc(C2=NOC3(C2)N(C)c2ccccc2C3(C)C)cc1 (stereo not given),/,/,.,/
Cc1cc(S(=O)(=O)Nc2ccc(F)cc2)c(C)s1,89,.,.,.
Cc1ccc2c(c1)C(=NC1CCCCC1)c1cc3ccccc3nc1-2,/,/,91,/
COC(=O)c1ccc(C2Nc3ccc(/C(C)=N/NC(=O)C(OC)c4ccccc4)cc3C3C=CCC32)cc1 (stereo not given),.,?,/,.
COc1ccc(C(=O)NCc2cc(C)nc3ccccc23)cc1OC,/,/,100,/
Cc1cc2ccccc2n1CCNC(=O)C1CCCC1,.,.,.,.
CCN1C/C(=C\c2cccc([N+](=O)[O-])c2)C(=O)/C(=C/c2cccc([N+](=O)[O-])c2)C1,/,/,100,/
CC1CN(C(=O)c2scc3c2OCCO3)CC(C)O1 (stereo not given),93,.,.,80
CC1CN(C(=O)C2(C)CC2(Br)Br)CC(C)O1 (stereo not given),/,/,.,/
CSc1ccc(OC2CCCCC2NS(=O)(=O)c2ccc(Cl)cc2)cc1 (stereo not given),/,/,100,/

# High-throughput results as filed in PubChem.
